Measured values as given in PubChem BioAssay (NCI).
Compounds without any hit were thinned out: in the full panel of roughly 79,000, 15% have a hit. Calls of active or inactive are those of the source. Cut-off read from the data, not from the text of the source: active = growth inhibition above about 70%; inactive = the rest.

Tests used:
[1] = NCI Yeast Anticancer Drug Screen. Data for the wt1 strain (AID 149);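 note: 0% = growth of vehicle-treated wt1 cultures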; conditions: S. cerevisiae wt1 strain (SPY 50644) growth inhibition, stronger effect = higher value
In short: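 The wt1 strain was treated with compounds, and growth was compared with vehicle-treated cultures to give inhibition.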

[2] = NCI Yeast Anticancer Drug Screen. Data for the rad50EPP+ strain (AID 151);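 note: 0% = growth of vehicle-treated control cultures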; conditions: S. cerevisiae rad50 mutant strain, stronger effect = higher value
In short: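 Read-out is yeast growth inhibition relative to vehicle; cells used were the rad50EPP+ strain.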

[3] = NCI Yeast Anticancer Drug Screen. Data for the rad50 strain (AID 155);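 note: 0% = growth of vehicle-only cultures of the same strain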; conditions: S. cerevisiae rad50 strain growth inhibition, stronger effect = higher value
In short: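 Cells are treated with compound, grown, and their growth is then scored against vehicle-only cultures of the same repair-deficient yeast strain.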

[4] = NCI Yeast Anticancer Drug Screen. Data for the mec2-1 strain (AID 157); conditions: S. cerevisiae mec2-1 strain, stronger effect = higher value
In short: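 Using mec2-1 yeast: add compound, measure growth, express inhibition versus vehicle-treated cultures.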

[5] = NCI Yeast Anticancer Drug Screen. Data for the rad14 strain (AID 159);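 note: 0% = growth of vehicle-treated control cultures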; conditions: S. cerevisiae rad14 strain growth inhibition, stronger effect = higher value
In short: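 Readout: yeast growth inhibition, referenced to vehicle-only cultures. Strain bears a defined alteration in DNA damage repair.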

[6] = NCI Yeast Anticancer Drug Screen. Data for the sgs1 mgt1 strain (AID 161);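 note: 0% = growth of cultures given vehicle only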; conditions: S. cerevisiae sgs1 mgt1 strain, stronger effect = higher value
In short: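 This yeast growth screen uses a strain with defined DNA-repair lesions; compound-treated growth is compared with vehicle-treated growth.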

[7] = NCI Yeast Anticancer Drug Screen. Data for the CLN2oe strain (AID 163);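 note: 0% = growth of vehicle-only control cultures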; conditions: S. cerevisiae CLN2oe strain, stronger effect = higher value
In short: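 Whole-cell yeast growth assay. A strain engineered for altered cell-cycle control received compound, and inhibition relative to vehicle-treated cultures was recorded.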

[8] = NCI Yeast Anticancer Drug Screen. Data for the cln2 rad14 strain (AID 165);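 note: 0% = growth equal to vehicle treated cultures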; conditions: S. cerevisiae cln2 rad14 strain, stronger effect = higher value
In short: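 Yeast strain cln2 rad14, bearing defects in cell cycle control and DNA repair, serves as the test system; values reflect growth inhibition compared with vehicle.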

[9] = NCI Yeast Anticancer Drug Screen. Data for the bub3 strain (AID 167); conditions: S. cerevisiae bub3 mutant strain, stronger effect = higher value
In short: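 Part of a panel of yeast mutants defective in DNA damage repair or cell cycle regulation. Each strain is grown with compound, and inhibition is calculated relative to solvent-treated cultures.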

[10] = NCI Yeast Anticancer Drug Screen. Data for the wt2 strain (AID 169);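 note: 0% = growth of vehicle-treated yeast cultures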; conditions: S. cerevisiae wt2 strain growth inhibition, stronger effect = higher value
In short: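 Treated yeast vs. vehicle-treated yeast: growth inhibition determined.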

[11] = NCI Yeast Anticancer Drug Screen. Data for the mlh1 strain (AID 171);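 note: 0% = growth of vehicle-treated control cultures of the same strain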; conditions: S. cerevisiae mlh1 strain growth inhibition, stronger effect = higher value
In short: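 A yeast strain with a defined genetic lesion serves as the test organism. Cultures receive compound or vehicle, and growth is measured.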

[12] = NCI Yeast Anticancer Drug Screen. Data for the sgs1 strain (AID 173);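 note: 0% = growth of vehicle-only control cultures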; conditions: S. cerevisiae sgs1 mutant, stronger effect = higher value
In short: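 A genetically defined yeast mutant is incubated with the test compound, and its growth is compared to that of the same strain given vehicle.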

[13] = NCI Yeast Anticancer Drug Screen. Data for the rad18 strain (AID 177); conditions: S. cerevisiae rad18 mutant growth inhibition, stronger effect = higher value
In short: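 Measured value is growth inhibition of a yeast strain bearing a DNA repair alteration, referenced to vehicle-treated cells.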

[14] = NCI Yeast Anticancer Drug Screen. Data for the rad52 strain (AID 147);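 note: 0% = growth of vehicle-treated control cultures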; conditions: S. cerevisiae rad52 mutant growth inhibition, stronger effect = higher value
In short: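 Here a repair-compromised yeast strain receives each compound; its growth is then quantified and normalised to vehicle-only controls.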

[15] = NCI Yeast Anticancer Drug Screen. Data for the mlh1 rad18 strain (AID 175); conditions: S. cerevisiae mlh1 rad18 strain growth inhibition, stronger effect = higher value
In short: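 Steps: expose repair-defective yeast to compound; measure growth; express inhibition against vehicle-treated controls.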

[16] = at 5.0 µM (retest, dose inferred, filed as 0.5)
[17] = at 50.0 µM (retest, dose inferred, filed as 5.0)

Measured: growth inhibition

CC(=O)N1C(=O)/C(=C\C(=O)c2ccc(Cl)cc2)c2ccccc21
inactive: [1]; at 1.2 µM 5% | [1]; at 3.7 µM 7% | [1]; at 11.0 µM 31% | [2]; at 1.2 µM -2% | [2]; at 3.7 µM 12% | [2]; at 11.0 µM 22% | [2]; at 33.0 µM 47% | [3]; at 1.2 µM 11% | [3]; at 3.7 µM 0% | [3]; [16] 44% | [3]; at 11.0 µM 51% | [4]; at 1.2 µM -3% | [4]; at 3.7 µM -8% | [4]; [16] 45% | [4]; at 11.0 µM 17% | [5]; at 1.2 µM -16% | [5]; at 3.7 µM -10% | [5]; at 11.0 µM 8% | [6]; [16] 41% | [7]; at 1.2 µM -38% | [7]; at 3.7 µM -14% | [7]; at 11.0 µM 2% | [7]; at 33.0 µM 66% | [8]; [16] 14% | [9]; at 1.2 µM 2% | [9]; at 3.7 µM -23% | [9]; [16] 13% | [9]; at 11.0 µM -15% | [10]; at 1.2 µM 25% | [10]; at 3.7 µM 52% | [11]; at 1.2 µM -18% | [11]; at 3.7 µM 2% | [11]; at 11.0 µM 31% | [12]; at 1.2 µM -15% | [12]; at 3.7 µM 17% | [12]; at 11.0 µM 49% | [13]; at 1.2 µM 14% | [13]; at 3.7 µM 32% | [13]; at 11.0 µM 66%
active: [1]; at 33.0 µM 79% | [1]; at 100.0 µM 94% | [2]; at 100.0 µM 72% | [3]; at 33.0 µM 90% | [3]; [17] 96% | [3]; at 50.0 µM 76% | [3]; at 100.0 µM 92% | [4]; at 33.0 µM 81% | [4]; [17] 98% | [4]; at 50.0 µM 87.4% | [4]; at 100.0 µM 91% | [5]; at 33.0 µM 71% | [5]; at 100.0 µM 92% | [6]; [17] 96% | [6]; at 50.0 µM 86.3% | [7]; at 100.0 µM 90% | [8]; [17] 91% | [8]; at 50.0 µM 77.2% | [9]; at 33.0 µM 81% | [9]; [17] 96% | [9]; at 50.0 µM 85.8% | [9]; at 100.0 µM 92% | [10]; at 11.0 µM 93% | [10]; at 33.0 µM 97% | [10]; at 100.0 µM 93% | [11]; at 33.0 µM 78% | [11]; at 100.0 µM 92% | [12]; at 33.0 µM 87% | [12]; at 100.0 µM 92% | [13]; at 33.0 µM 92% | [13]; at 100.0 µM 92%

O=C1C=CC(=O)N1c1ccc(I)cc1
inactive: [14]; at 1.2 µM 12% | [14]; at 3.7 µM 26% | [1]; at 1.2 µM -9% | [1]; at 3.7 µM 33% | [3]; at 1.2 µM 21% | [3]; at 3.7 µM 37% | [3]; [16] 26% | [3]; [17] 54% | [4]; at 1.2 µM 12% | [4]; at 3.7 µM 41% | [4]; [16] 31% | [4]; [17] 65% | [5]; at 1.2 µM 11% | [5]; at 3.7 µM 28% | [7]; at 1.2 µM 13% | [7]; at 3.7 µM 26% | [8]; [16] 56% | [9]; at 1.2 µM 5% | [9]; at 3.7 µM 15% | [10]; at 1.2 µM -2% | [10]; at 3.7 µM 16% | [11]; at 1.2 µM 13% | [11]; at 3.7 µM 40% | [12]; at 1.2 µM 29% | [15]; [16] 17% | [13]; at 1.2 µM 27% | [13]; at 3.7 µM 35% | [13]; at 11.0 µM 49%
active: [14]; at 11.0 µM 97% | [14]; at 33.0 µM 99% | [14]; at 100.0 µM 98% | [1]; at 11.0 µM 96% | [1]; at 33.0 µM 99% | [1]; at 100.0 µM 98% | [3]; at 11.0 µM 96% | [3]; at 33.0 µM 98% | [3]; at 50.0 µM 92% | [3]; at 100.0 µM 98% | [4]; at 11.0 µM 99% | [4]; at 33.0 µM 99% | [4]; at 50.0 µM 93.7% | [4]; at 100.0 µM 100% | [5]; at 11.0 µM 97% | [5]; at 33.0 µM 99% | [5]; at 100.0 µM 98% | [6]; [16] 97% | [6]; [17] 100% | [6]; at 50.0 µM 93.6% | [7]; at 11.0 µM 96% | [7]; at 33.0 µM 100% | [7]; at 100.0 µM 99% | [8]; [17] 100% | [8]; at 50.0 µM 92.1% | [9]; [16] 100% | [9]; at 11.0 µM 98% | [9]; at 33.0 µM 99% | [9]; [17] 99% | [9]; at 50.0 µM 92.4% | [9]; at 100.0 µM 98% | [10]; at 11.0 µM 81% | [10]; at 33.0 µM 100% | [10]; at 100.0 µM 99% | [11]; at 11.0 µM 98% | [11]; at 33.0 µM 100% | [11]; at 100.0 µM 99% | [12]; at 3.7 µM 76% | [12]; at 11.0 µM 100% | [12]; at 33.0 µM 100% | [12]; at 100.0 µM 100% | [15]; [17] 72% | [15]; at 50.0 µM 92.2% | [13]; at 33.0 µM 99% | [13]; at 100.0 µM 99%

CCCc1[nH]nc(C(N)=O)c1N=NN(C)C
active: [14]; at 33.0 µM 90% | [14]; at 100.0 µM 96% | [2]; at 33.0 µM 82% | [2]; at 100.0 µM 95% | [3]; at 33.0 µM 83% | [3]; [17] 81% | [3]; at 50.0 µM 94.8% | [3]; at 100.0 µM 94%
inactive: [14]; at 1.2 µM 2% | [14]; at 3.7 µM 12% | [14]; at 11.0 µM 37% | [2]; at 1.2 µM 2% | [2]; at 3.7 µM 16% | [2]; at 11.0 µM 43% | [3]; at 1.2 µM 3% | [3]; at 3.7 µM 4% | [3]; [16] -108% | [3]; at 11.0 µM 31% | [4]; at 1.2 µM 1% | [4]; at 3.7 µM -1% | [4]; [16] -44% | [4]; at 11.0 µM -14% | [4]; at 33.0 µM 11% | [4]; [17] -15% | [4]; at 50.0 µM 14.1% | [4]; at 100.0 µM 63% | [5]; at 1.2 µM 0% | [5]; at 3.7 µM -1% | [5]; at 11.0 µM 5% | [5]; at 33.0 µM 11%
